Hit rate of the full screen: of about 53,000 sequences, about 3,700 (7%) were called active.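 Rule for the calls: active = gene knockdowns whose robust z-score for IL-1 alpha signal is at least 2 or at most -2, so actives lie on both sides; inactive = the rest.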 Shown is part of a subset that was picked to be rich in actives.

The text below walks through data of PubChem BioAssay AID1508600 (Functional Genomics Laboratory (NCATS/FGL), 2020).

This assay is described as follows: Components of the Cytosolic LPS Sensing Pathway: Gene Identification via Genome-wide siRNA Screen.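 Note: robust z of the log signal after scaling to non-targeting control siRNA wells of the plate.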 The conditions noted are these: RAW264.7 macrophages, IL-1a HTRF, actives lie on both sides, screened at 100 nM (by protocol), cells primed 5 h with Pam3CSK4 first. An outline of the steps:
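Mouse macrophage line RAW264.7 is transfected with siRNA (100 nM final), grown 48h, primed with TLR ligand Pam3CSK4 5 h and given intracellular LipidA 24 h. IL-1a in supernatant is read by HTRF and viability by luminescence.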
Background: In TR-FRET formats the signal depends on donor and acceptor labels being close together.
For GGAUCUGGUUGGCAAGCAUTT against Krt33a, the z-score was 2.87 (active). In the case of GCUGAAAUAUGUGAGAGCATT against Sdcbp, the z-score was 0.016 (inactive). As to GAAAAAAAUCCGUUCCCUCTT against Mrpl33, the z-score was 0.257 (inactive). As for GGGUCCAAAAGAAAAGUGUTT against Zc2hc1c, the z-score is 0.784 (inactive).

With GAGCUAAGCAAGAUGCUAGTT against Sox17, the z-score is 3.97 (active). With GGAGUUCAACUAGAUGUGGTT against Bcl2l13, the z-score was -1.2 (inactive). Then GCGUGAACCUCCUUCUUGATT against Ramp3, with -1.29 (inactive); and GGCACAGAGAUUGAAGAUCTT against Sry, with 2.04 (active); and GGGAGUAUUACCUCCUUCATT against Igbp1b, with 0.00303 (inactive).

Turning to GGGUGUAGCAUUGUCACAGTT against Olfr1133, the z-score was 2.32 (active). To CCAACAUCCUUAAGCGGCUTT against Lonp1 belongs -0.161 (inactive); to GGCUCAGUCCCAUCAGCAUTT against Gdf7, 0.524 (inactive). As to GCCUCACAGAUUGAUAAUATT against Akt3, the z-score was -1.23 (inactive). As for CCAUUGAAAUUUCCAUCUGTT against Baalc, the z-score was 0.115 (inactive).

As to CGUGUUGGAGUACAAUGAGTT against Imp3, the z-score was -0.927 (inactive). On to GCGAAUUCGUGAGAAGAGCTT against Ripk4, for which the z-score was -0.884 (inactive). Turning to GGAUCUUACUAUCACCAGCTT against Foxf1, the z-score is 1.99 (inactive). To GGGUGAAGGUGAAUAUUUATT against Esm1 belongs -1.12 (inactive); to GGCGAAUGUUUACGAGAACTT against Sh2d1b2, 0.327 (inactive); to GGCAUUUAGUAAAACCCUUTT against Rnf144a, -2.43 (active). Then “CGAAUGGCUAUCAGUGAGGTT against Tbc1d20”, with -1.04 (inactive); and GCUCAACCCAUUCUUUGAUTT against Cep295nl, with 0.407 (inactive); and GCCCAAAAGUAUAAACCAGTT against Peg12, with 0.318 (inactive). As for GGUGCUGGCAACCUUUUGUTT against Masp1, the z-score was 0.16 (inactive).

For GCAAAAUAGCCCAGUAUAATT against Pax6, the z-score was -5.02 (active). Then GGAGGAAGAGAUUUUAAACTT against Rps8, with 0.158 (inactive); and GCUGGUACAAGGUGUUUGATT against Pqbp1, with 0.825 (inactive). As to CGUAAUCUUCAUCUUAGUATT against Olfr613, the z-score was 0.601 (inactive). On to GGUAAAAGUGGGUAGGAAATT against Ptprh, for which the z-score is 0.595 (inactive).

Turning to CCCAACAACCAACUAUUUUTT against Kcna1, the z-score was 3.36 (active). With GCUUCCAAUUACUUAUCCATT against Phc3, the z-score was -0.0705 (inactive). To GGGCAUUGUUGUUUCUAUUTT against Lhfp belongs -0.0841 (inactive); to CCUGCAUUAGCAUGUUAGGTT against Gfral, -0.483 (inactive); to CCGUUUACUUCGUCCAAGUTT against Crlf1, -0.134 (inactive). For GGUAUUAGAAGAUAAUGACTT against Akt3, the z-score is -1.12 (inactive). Regarding GGCCUCCAAAUGAACAGCATT against Trmt61a, the z-score is -0.365 (inactive). Then GGUAGUGAUCCUCAAAAAATT against Myc, with 1.84 (inactive); and GUUCAAGAGGGAGCUGGAATT against Pomc, with 0.842 (inactive).

Regarding GGCAAAGUUGUCCUAAGGUTT against Rab27b, the z-score is 2.54 (active). In the case of GGGAAACAAAUUGUUUGCATT against Dnaaf4, the z-score is -0.461 (inactive).

For the sequence GGAAGGAAGCUAAAAAACGTT against Gnl3, the z-score is 2.24 (active). To GGCUUAAAUGCGUUCUACATT against Slc25a3 belongs 0.0986 (inactive); to GGUACAUAUGUGAUGACCGTT against Cdh4, -0.289 (inactive). As to GGUAUUACAAGGUCAUAUCTT against Nol12, the z-score is -0.357 (inactive). In the case of CCGAACCUUCAGCUACACATT against Keap1, the z-score is 0.0133 (inactive).

For GGAGCACUUUGUAUGGAACTT against Ube2q2, the z-score was 2.97 (active).

In the case of GGAACAGUUCCUUGUGGUUTT against Uqcrh, the z-score is 0.935 (inactive).

With GCUUUUGUGACUCUGCUGATT against Raver1, the z-score is -1.41 (inactive). For GGUGAAACAGCGAAUAGGUTT against Zfp428, the z-score was -0.168 (inactive). As to GGAAAGGUCAAGAGAAUUUTT against Strn3, the z-score is -1.16 (inactive).

For the sequence GCCUUCCUGAAUUUAAAGATT against Myo5b, the z-score is 1.33 (inactive).

For the sequence GGAUUGUUAGCAAAGAAAGTT against Aco1, the z-score was -0.0776 (inactive). On to GCGAUUAAGUCUGAAUUGUTT against Cd93, for which the z-score is 0.425 (inactive). On to GGAACUGAUAUCAUGUACATT against Slc25a5, for which the z-score was 2.15 (active). For GCACAACAUCCCAGAUAAATT against Ankrd55, the z-score was 0.338 (inactive). Take GGCAUUUACUUACUGUUCATT against Slc39a10: the z-score is -0.331 (inactive). On to GGGUAACUGGUUUGUAUGATT against Gm4814, for which the z-score is 1.34 (inactive).

As to GGCUGUUCCAGAGAUUGUGTT against Mela, the z-score is -0.29 (inactive). Take GCAUUAACUGUCUUGAUCCTT against Olfr356: the z-score is 1.41 (inactive). With GGUCAUUCACAAGUCCUUUTT against Serpinb6b, the z-score was 0.863 (inactive). GCUAGUACUAUUACCUGCUTT against Enkd1: the z-score was 2.17 (active).

Take GGACCUGGACCUUUUAGAGTT against Vegfb: the z-score is 1.34 (inactive). Take GGGACUGAGGACUACAUUCTT against Eif1b: the z-score is -1.17 (inactive). Consider CCUUCAUUGUGAUUGACAUTT against Ptpn11, for which the z-score is -0.55 (inactive).

Consider GGAAAUCACCAACUUGGCCTT against Pou3f3, for which the z-score was -0.0208 (inactive). Take GCCCUUUCGCCUAUGGUUUTT against Tedc1: the z-score is 0.931 (inactive). Then GCUGACCAUUUUGAUGCCCTT against Adi1, with -0.0381 (inactive).

Consider GGAAGUCUAGGUAAAAAAGTT against Samsn1, for which the z-score was -0.994 (inactive). On to GGCCAACAUCUGCUAUGUCTT against Hao2, for which the z-score is -2.58 (active).

For the sequence GGACUGGUUCUUCAGUACCTT against Cradd, the z-score is 2.21 (active). Regarding GCAGUGGGAAUCGAUAAAGTT against Fgfr2, the z-score was -0.876 (inactive).

For GGUUGCAUUGUAGGGUUGGTT against Olfr129, the z-score was 0.221 (inactive). For GGAGAUCACCUACGACAUGTT against Lgals8, the z-score is 0.446 (inactive).

Take GCAAGAUCCAGAACACUCATT against Adora1: the z-score was -0.781 (inactive). Turning to GGUAACCAUGAUGAUGACATT against Tmem38b, the z-score is -2.05 (active). Consider GCCAUUCUUUGAAAAGAGGTT against Ak8, for which the z-score was -1.77 (inactive). In the case of GGCUGUGACUUUUGAUCUATT against Prelid3b, the z-score is 0.46 (inactive). Then GGGACUGGACCCAUACAAUTT against Cox5b, with 4.27 (active); and GCAGCUUAGUGAUUUGAAATT against Tex21, with -1.24 (inactive); and CCCACAUCCCUAAGUUGUGTT against Kash5, with 1.55 (inactive).

Take GCUGCAAUAGUCACUGGAGTT against H2-K1: the z-score was 0.115 (inactive).

For GACAUACCAGCCGUAUAACTT against Erh, the z-score was -2.39 (active).

Take GGAAGGAGGGUAUGUGGUUTT against Lgals9: the z-score was -0.346 (inactive). As to CCUCAUCAUAUUCUCCUGATT against Olfr869, the z-score was -0.848 (inactive). Then GGACAAGAUUGUAUCUGCATT against Olfr1507, with -0.56 (inactive); and GGGCAAUGGAAGAAUUCCUTT against BC030500, with -1.69 (inactive). For the sequence CCACCACCAUCUAAAUAUATT against Ckap2l, the z-score is -1.62 (inactive).

As to GGAGUACAUGGUACACGUUTT against Fut8, the z-score was 1.52 (inactive). With GCAGGCAUCGUGUUUACCATT against Cdh20, the z-score was 1.86 (inactive). In the case of GGAGCUAAGGGAACAAUUATT against Psmc6, the z-score was -2.1 (active).

GCUAGAAUUCAUGUUUCGUTT against Dgkg: the z-score was 0.487 (inactive). GGCGGAGUAGACUUCAUAUTT against Olfr593: the z-score was 0.363 (inactive). In the case of GGUAAGCUCCAAUUAUGCCTT against Ubr3, the z-score was 0.0463 (inactive). As for GGACCCAGCAGUCAAGAUATT against 9930038B18Rik, the z-score is 0.0416 (inactive).

For the sequence GGAUGUUUGCUCUUGAGCGTT against Isoc1, the z-score is -2.17 (active). Regarding “GGCUCUUUCAACGUAAAUUTT against Fan1”, the z-score is -2.72 (active). Regarding GGCCCUAAUUUCAGUAAUATT against Pigv, the z-score was 0.568 (inactive). Take CGGACUAUUGGAGACCAACTT against Gpsm2: the z-score is 2.16 (active). GGAAGUUUUGUUCCUGCAUTT against Nars2: the z-score is -0.0244 (inactive). Regarding AUAACCUAACUCACAACAATT against Olfr304, the z-score was -1.06 (inactive). Take GGUUAUGCAUUACUCUCUUTT against Prkdc: the z-score is 0.0207 (inactive).

In the case of GCUACGUAAACGGAAGGCUTT against Abraxas1, the z-score is 0.272 (inactive).

Take CGCCAAUGUGAUUAAACUATT against Mak: the z-score is 2.01 (active).

GCACCAUUCUAGGAGUCAUTT against Lonp2: the z-score was -0.504 (inactive). To GCCAUCCUUCCAUUUAAGATT against Wdyhv1 belongs -0.478 (inactive). For GCGGCGCAUGACUGAAAGATT against Chd8, the z-score was 0.86 (inactive). Consider GGCUCUUCUCUCGUCCUUGTT against Nif3l1, for which the z-score was 0.213 (inactive).

Turning to GGGAAUUCACACUGUCUGGTT against Tmem176a, the z-score is -1.73 (inactive).
